The text below walks through data of the antibiotic and cytotoxicity screens of Wong et al. (2023).

The structures appear in SMILES notation. About 1,500 (3.8%) of roughly 39,000 compounds were called active. The entries come from a sample that favours actives as a whole.

This assay has as its system HSkMC (human skeletal muscle cells). As to the kind of experiment: cytotoxicity call (relative viability < 0.9). The conditions noted are these: 10 µM.
As for `C[C@H]1CN([C@@H](C)CO)C(=O)c2c(c3ccccc3n2C)-c2ccccc2CO[C@H]1CN(C)Cc1ccc(C(F)(F)F)cc1`, the cytotoxicity call is “inactive”. With `O=C(c1ccc(S(=O)(=O)N2CCCCCC2)cc1)N(Cc1cccnc1)c1nc2c(F)cc(F)cc2s1` the entry was “inactive”; with `C[C@@H]1CCCCO[C@H](CN(C)Cc2ccc(Cl)c(Cl)c2)[C@@H](C)CN([C@@H](C)CO)C(=O)c2cc(NC(=O)c3ccccc3)ccc2O1`, “inactive”. As to `C[C@H]1CN([C@@H](C)CO)C(=O)c2cccc(NC(=O)Nc3ccc(C(F)(F)F)cc3)c2O[C@H]1CN(C)C(=O)NC1CCCCC1`, the cytotoxicity call was “inactive”.

`C[C@@H]1CN([C@@H](C)CO)C(=O)Cc2cc(NC(=O)Nc3ccc(C(F)(F)F)cc3)ccc2O[C@@H]1CN(C)C(=O)Nc1ccc(F)cc1`: the cytotoxicity call is “active”. Consider `C[C@H](CO)N1C[C@H](C)[C@@H](CN(C)Cc2ccc(Oc3ccccc3)cc2)Oc2ccc(NS(=O)(=O)c3ccc(Cl)cc3)cc2CC1=O`, for which the cytotoxicity call was “inactive”.

`C[C@@H]1CN([C@@H](C)CO)C(=O)Cc2cc(NC(=O)CCN3CCOCC3)ccc2O[C@H]1CN(C)Cc1ccccc1`: the cytotoxicity call is “inactive”. The result for `COCC(=O)Nc1ccc2c(c1)C(=O)N(C)C[C@@H](OC)[C@@H](C)CN(Cc1cccc(F)c1)[C@@H](C)CO2` reads “inactive”; that for `Cc1ccc(F)c(S(=O)(=O)N2[C@@H]3CC[C@@H](C3)[C@H]2c2nc3cccc(OCc4ccc(F)cc4)c3[nH]2)c1`, “inactive”. The result for `Cc1ccc(S(=O)(=O)Nc2ccc3c(c2)C(=O)N([C@H](C)CO)C[C@@H](C)[C@@H](CN(C)Cc2ccc(Cl)c(Cl)c2)O3)cc1` reads “active”; that for `C[C@@H]1CN([C@H](C)CO)C(=O)Cc2cc(NS(=O)(=O)c3ccc(F)cc3)ccc2O[C@@H]1CN(C)Cc1ccc(-c2ccccc2)cc1`, “active”; that for `O=C(C[C@H]1CC[C@H]2[C@@H](COC[C@H](O)CN2C(=O)c2ccccc2)O1)N1CCOCC1`, “inactive”. On to `CC(C)c1cccc(C(C)C)c1NC(=O)Cc1cccs1`, for which the cytotoxicity call is “inactive”.

On to `CCc1nc2ccccc2c(C(=O)Nc2cccc(Cl)c2)c1C`, for which the cytotoxicity call is “inactive”. With `C[C@H](CO)N1C[C@H](C)[C@H](CN(C)Cc2ccc3c(c2)OCO3)OCCCC[C@H](C)Oc2ccc(NC(=O)Nc3ccc(C(F)(F)F)cc3)cc2C1=O` the entry was “active”; with `C[C@H](CO)N1C[C@H](C)[C@H](CN(C)Cc2ccc(Oc3ccccc3)cc2)Oc2ccc(NC(=O)Nc3ccccc3)cc2CC1=O`, “inactive”. Turning to `Cc1cccc([C@@H](N)c2nccn2C)c1`, the cytotoxicity call was “inactive”. With `C[C@@H]1CN([C@H](C)CO)C(=O)c2cc(NC(=O)Nc3ccc(C(F)(F)F)cc3)ccc2O[C@@H](C)CCCCO[C@H]1CN(C)S(=O)(=O)c1ccc(F)cc1` the entry was “inactive”.

As to `C[C@@H]1CN([C@H](C)CO)C(=O)c2cccc(NC(=O)c3ccc(-c4nccs4)cc3)c2O[C@H]1CN(C)Cc1ccccc1`, the cytotoxicity call was “inactive”. With `OC[C@@H]1CC[C@@H]2O[C@H](CCc3ccc(C#Cc4ccccc4)cc3)[C@@H](n3cc(-c4ccccc4)nn3)C[C@@H]2O1` the entry was “active”; with `C[C@@H]1CN([C@H](C)CO)C(=O)Cc2cc(NS(C)(=O)=O)ccc2O[C@H]1CN(C)C(=O)Nc1ccc2c(c1)OCO2`, “inactive”; with `C=CCN1C(=O)[C@]2(O[C@H](CCO)[C@@H]([Si](C)(C)c3ccc(OC)cc3)[C@@H]2C)c2cc(N3C(=O)c4cccc5cccc3c45)ccc21`, “active”. In the case of `NC1CCCCC1N.O=C1[O][Pt][O]C1=O` (stereo not given), the cytotoxicity call was “inactive”. With `CC(C)NC(=O)N(C)C[C@@H]1Oc2ccc(NS(=O)(=O)c3ccccc3)cc2C(=O)N([C@@H](C)CO)C[C@@H]1C` the entry was “inactive”; with `O=C(C[C@@H]1CC[C@@H]2[C@H](COC[C@@H](O)CN2C(=O)Nc2ccc(F)cc2)O1)NCCCN1CCOCC1`, “inactive”. `N#Cc1c(N)nc(SCc2csc(-c3ccc(Cl)cc3)n2)c(C#N)c1-c1ccc(OCCO)cc1`: the cytotoxicity call is “active”. On to `N[C@@H](CC(=O)Nc1ccc(Cl)cc1)C(=O)O`, for which the cytotoxicity call is “inactive”. Take `CN1CCN(C)C2(CCN(C(=O)c3ccn[nH]3)CC2)C1=O`: the cytotoxicity call was “inactive”. The result for `COc1ccc(NC(=O)N(C)C[C@H]2OCCCC[C@@H](C)Oc3ccc(NC(=O)Nc4ccc5c(c4)OCO5)cc3C(=O)N([C@@H](C)CO)C[C@H]2C)cc1` reads “inactive”. With `COc1ccc(CN(C)C[C@H]2Oc3ccc(NC(=O)C4CC4)cc3CC(=O)N([C@@H](C)CO)C[C@@H]2C)cc1` the entry was “inactive”; with `COc1ccc(S(=O)(=O)Nc2ccc3c(c2)CC(=O)N([C@@H](C)CO)C[C@@H](C)[C@@H](CN(C)Cc2ccncc2)O3)cc1`, “inactive”.

In the case of `O=C1NC[C@@H](c2ccccc2)OC(=O)[C@H](Cc2ccc(F)cc2)CCC=CC[C@@H]1CC(=O)N(CCO)Cc1ccccc1`, the cytotoxicity call is “inactive”. The result for `C[C@H]1CN([C@@H](C)CO)C(=O)Cc2cc(NS(=O)(=O)c3ccc(Cl)cc3)ccc2O[C@H]1CN(C)Cc1ccc(-c2ccccc2)cc1` reads “active”. The result for `C[C@@H]1CN([C@@H](C)CO)C(=O)Cc2cc(NC(=O)Cc3cn(C)c4ccccc34)ccc2O[C@@H]1CN(C)Cc1ccc(Cl)c(Cl)c1` reads “inactive”; that for `C[C@@H]1CN([C@@H](C)CO)C(=O)c2cc(NC(=O)Nc3ccc(F)cc3)ccc2O[C@@H]1CN(C)CC1CCCCC1`, “inactive”. The result for `C[C@H]1CN([C@@H](C)CO)C(=O)c2cccc(NC(=O)C3CC3)c2O[C@H]1CN(C)C(=O)Nc1ccc2c(c1)OCO2` reads “inactive”.

As to `C[C@@H]1CN([C@H](C)CO)C(=O)c2cc(NC(=O)Nc3ccc(C(F)(F)F)cc3)ccc2O[C@H]1CN(C)CC1CCCCC1`, the cytotoxicity call was “inactive”. `Cc1ccc(S(=O)(=O)Nc2ccc3c(c2)C(=O)N([C@@H](C)CO)C[C@@H](C)[C@@H](CN(C)Cc2ccc(C(F)(F)F)cc2)OCCCC[C@H](C)O3)cc1`: the cytotoxicity call is “inactive”. With `C[C@H](CO)N1C[C@H](C)[C@H](CN(C)Cc2ccc(Oc3ccccc3)cc2)Oc2ccc(NS(=O)(=O)c3ccccc3)cc2CC1=O` the entry was “inactive”; with `Cc1ccc(S(=O)(=O)Nc2ccc3c(c2)C(=O)N([C@H](C)CO)C[C@H](C)[C@H](CN(C)Cc2ccc(Cl)c(Cl)c2)O3)cc1`, “active”. Take `CCOC(=O)[C@@](C)(N)Cc1ccc(O)c(O)c1`: the cytotoxicity call is “active”. Take `CCCCCCOC(=O)N=C(N)c1ccc(NCc2nc3cc(C(=O)N(CCC(=O)OCC)c4ccccn4)ccc3n2C)cc1.CS(=O)(=O)O`: the cytotoxicity call is “inactive”. The result for `Cc1noc(C)c1S(=O)(=O)Nc1ccc2c(c1)C(=O)N([C@H](C)CO)C[C@@H](C)[C@H](CN(C)S(=O)(=O)c1cccs1)O2` reads “inactive”; that for `Cc1ccc(S(=O)(=O)Nc2ccc3c(c2)C(=O)N([C@@H](C)CO)C[C@@H](C)[C@@H](CN(C)Cc2ccc(Cl)c(Cl)c2)O3)cc1`, “active”; that for `COc1ccc(S(=O)(=O)N(C)C[C@H]2Oc3ccc(NC(=O)C4CC4)cc3CC(=O)N([C@H](C)CO)C[C@H]2C)cc1`, “inactive”. The result for `COc1ccc(S(=O)(=O)N(C)C[C@@H]2Oc3ccc(N(C)C)cc3CC(=O)N([C@H](C)CO)C[C@@H]2C)cc1` reads “active”; that for `C[C@@H]1CCCCO[C@H](CN(C)Cc2ccc3c(c2)OCO3)[C@H](C)CN([C@@H](C)CO)C(=O)c2cc(NS(=O)(=O)c3ccccc3)ccc2O1`, “inactive”. With `C=CC[C@@H](CC(=O)N[C@H](CO)Cc1ccccc1)C(=O)NCCOC(=O)[C@H](CC=C)CC(=O)OC(C)(C)C` the entry was “inactive”; with `Cc1cc(C)c(/N=c2\scc(C)n2Cc2ccccc2)c(C)c1`, “inactive”; with `C[C@@H]1CN([C@H](C)CO)C(=O)Cc2cc(NC(=O)Nc3ccc(C(F)(F)F)cc3)ccc2O[C@H]1CN(C)Cc1ccccc1`, “active”.

`C[C@H]1CN([C@@H](C)CO)S(=O)(=O)c2ccc(/C=C/c3ccccc3)cc2O[C@@H]1CN(C)C(=O)CN1CCOCC1`: the cytotoxicity call is “inactive”. With `C[C@@H]1CN([C@H](C)CO)C(=O)c2cc(NS(C)(=O)=O)ccc2O[C@@H](C)CCCCO[C@@H]1CN(C)C(=O)CCCN(C)C` the entry was “inactive”; with `Cc1ccc(S(=O)(=O)Nc2ccc3c(c2)C(=O)N([C@@H](C)CO)C[C@H](C)[C@@H](CN(C)C(=O)Nc2c(C)noc2C)OCCCC[C@@H](C)O3)cc1`, “inactive”. With `CC(C)[Si](C#CCCCC#N)(O[C@H](c1ccccc1)c1cn(Cc2cccc(Cl)c2)nn1)C(C)C` the entry was “inactive”; with `CCO[C@@H]1OC(C(=O)N2CCOCC2)=C[C@H](c2coc3ccccc3c2=O)[C@H]1CCCOC(=O)NCCCCCC(=O)NO`, “inactive”. The result for `CC(C)NC(=O)N(C)C[C@H]1Oc2ccc(NC(=O)NC3CCCCC3)cc2CC(=O)N([C@@H](C)CO)C[C@H]1C` reads “inactive”; that for `Cc1noc(C)c1NC(=O)N(C)C[C@@H]1Oc2ccc(NS(C)(=O)=O)cc2CC(=O)N([C@H](C)CO)C[C@H]1C`, “inactive”; that for `C[C@@H]1CN([C@H](C)CO)C(=O)c2cc(Br)cnc2O[C@@H]1CN(C)S(=O)(=O)c1ccc(F)cc1`, “inactive”.

For the compound `COc1ccc(CN(C)C[C@@H]2Oc3c(NC(=O)Nc4ccc(C(F)(F)F)cc4)cccc3C(=O)N([C@@H](C)CO)C[C@H]2C)cc1`, the cytotoxicity call was “active”. With `CCCCCCCCCCCCCCCC[N+](C)(C)CCN(Cc1ccc(OC)cc1)c1ncccn1` the entry was “active”; with `O=C(CCCCC(=O)N/N=C/c1cc[n+]([O-])cc1)NO`, “inactive”. With `CC(C)[C@@H](N)c1ncnn1C` the entry was “inactive”; with `Nc1ncn([C@@H]2C[C@H](O)[C@@H](CO)O2)c(=O)n1`, “inactive”. With `COc1ccc(S(=O)(=O)N(C)C[C@H]2OCCCC[C@@H](C)Oc3ccc(NC(=O)Nc4ccc5c(c4)OCO5)cc3C(=O)N([C@@H](C)CO)C[C@@H]2C)cc1` the entry was “inactive”; with `O=C(N[C@H](c1ccc(F)cc1)c1ccc2ccccc2n1)C1CCN(Cc2ccc(Oc3ccccc3)cc2)CC1`, “inactive”. On to `CC(C)NC(=O)N[C@H]1C=C[C@@H](CC(=O)NCCN2CCCC2)O[C@H]1CO`, for which the cytotoxicity call was “inactive”. For `C[C@H]1CCCCO[C@@H](CN(C)Cc2ccc(C(F)(F)F)cc2)[C@@H](C)CN([C@@H](C)CO)C(=O)c2cc(N(C)C)ccc2O1`, the cytotoxicity call was “inactive”. With `COc1ccc([C@@H]2CC(=O)c3c(O)cc(O[C@@H]4O[C@H](CO[C@@H]5O[C@@H](C)[C@H](O)[C@@H](O)[C@H]5O)[C@@H](O)[C@H](O)[C@H]4O)cc3O2)cc1O` the entry was “inactive”. Turning to `COc1ccc2c3c([nH]c2c1)[C@@H](CO)N(C[C@]13CCN(CC1)C(=O)Nc1ccc(cc1)F)C(=O)c1ccc(cc1)F`, the cytotoxicity call was “inactive”.
